# Source: PubChem BioAssay (Tox21)
# Results filed as inconclusive are left out. Unmarked numbers belong to inactive results. Active and inactive are the calls of the source. Calls follow the shape of the dose curve; as a rule, active = well fitted cell-killing curve with a large enough effect in the repeat runs; inconclusive = weak or mixed curves; inactive = flat fitted curve, though single readings scatter. Where a SMILES comes first, the peptide text is derived from it. [ ]: non-standard residue; d: D form. pGlu = O=C1CC[C@@H](C(=O)O)N1
# Experiment: qHTS RealTime-Glo MT Cell Viability Assay in HepG2 cells - 24 hour (AID 1224867); also: nearly all actives have a fitted effect of over 50% in size
# Conditions: RealTime-Glo luminescence; series mostly up to 76.8 µM
# Excerpt: U.S. Tox21 Program National Center for Advancing Translational Sciences [NCATS] NIH Chemical Genomics Center [NCGC] U.S. Environmental Protection Agency [EPA] National Institutes of Environmental Health Sciences [NIEHS] National Toxicology Program [NTP] U.S. Food and Drug Administration [FDA] Tox21 Assay Overview: Measure of cell viability is critical in the cell-base assay. Analysis of cell viability is necessary for the characterization of cell responses to cytotoxic drugs and environmental stress. A RealTime-Glo MT Cell Viability Assay to monitor cell viability in real time of continues cell culture during 40 hours of compound treatment was used to screen Tox21 10K library compounds in HepG2 cells. The RealTime-Glo MT Cell Viability Assay is a nonlytic, homogeneous, bioluminescent method to measure cell viability in real time using a simple, plate-based method. The assay involves adding NanoLuc luciferase and a cell-permeant prosubstrate to cells in culture. Viable cells reduce the proprietary prosubstrate to generate a substrate for NanoLuc luciferase. This substrate diffuses from cells into the surrounding culture medium, where it is rapidly used by the NanoLuc Enzyme to produce a luminescent signal. The signal correlates with the number of viable cells, making the assay well suited for cytotoxicity studies.
# Tox21 Assay Protocol Summary: The mixture of HepG2 cell suspension and reagents were dispensed at 600cells/6 ul/well in 1536-well tissue culture treated black solid bottom plates using a Multidrop dispenser. After the assay plates were incubated at a 37 C/5% CO2 incubator for 5 hours, 23 nL of compounds dissolved in DMSO, positive and negative controls was transferred to the assay plate by a pintool work station. The plates were incubated at 37 C for 40 hours. The luminescence intensity were measured at 0h, 8h, 16h, 24h, 32h and 40h time points using ViewLux plate reader during compound treatment.
# % is scaled to controls: 0 for no effect and ±100 for the full control effect.
SMILES,outcome,"activity change, negative = cytotoxicity"
O=C1CCCCCCCCCCCCCCO1,inactive,–
COCCOC[C@H](CC1(C(=O)NC2CCC(C(=O)O)CC2)CCCC1)C(=O)Oc1ccc2c(c1)CCC2 (stereo not given in full),inactive,–
CCN1C=CN(C)C1C (stereo not given),inactive,–
OCCc1ccccn1,inactive,–
Nc1c2c(nc3c1CCC3)CCCC2,inactive,–
CC(C)COC(=O)c1ccc(N)cc1,inactive,–
O=C(O)CCCC[P+](c1ccccc1)(c1ccccc1)c1ccccc1,inactive,–
CCCCCCCCCCCCCCC(=O)O,inactive,–
CCO[Si](OCC)(OCC)c1ccccc1,inactive,–
CCOC(=O)CCC(=O)OCC,inactive,–
CCCCCCCCCCOc1cc2c(=O)c(C(=O)OCC)c[nH]c2cc1OCC,–,3.75% [at 6.97 µM]
Cc1cc(C)c(N=Nc2c(O)c(S(=O)(=O)O)cc3cc(S(=O)(=O)O)ccc23)cc1C,–,-1.15% [at 6.97 µM]
C[C@@H]1C[C@H]2[C@@H]3C[C@H](F)C4=CC(=O)C(Cl)=C[C@]4(C)[C@@]3(F)[C@@H](O)C[C@]2(C)[C@@]1(O)C(=O)CO,inactive,–
CC(=O)N[C@H]1[C@H]([C@H](O)[C@H](O)CO)OC(C(=O)O)=C[C@@H]1N=C(N)N,inactive,–
CO[C@@]1(NC(=O)C(C(=O)O)c2ccc(O)cc2)C(=O)N2C(C(=O)O)=C(CSc3nnnn3C)CO[C@@H]21 (stereo not given in full),inactive,–
O=C(O)CCSCCC(=O)O,inactive,–
COc1cc(C(=O)NCc2ccc(OCCN(C)C)cc2)cc(OC)c1OC,inactive,–
CC(C)C1CCC(O)CC1 (stereo not given),inactive,–
COc1cc(-c2ccc(=O)[nH]n2)ccc1OC(F)F,inactive,–
CC(C)c1ccc2ncccc2c1,inactive,–

SMILES,outcome,"activity change, negative = cytotoxicity"
Cc1ccnc(NS(=O)(=O)c2ccc(N)cc2)n1,inactive,–
CC(=O)c1ccc2ccccc2c1,inactive,–
CCNS(=O)(=O)c1ccc(C)cc1,inactive,–
CC12CCC(C(=O)C1=O)C2(C)C (stereo not given),inactive,–
CC1=NS(=O)(=O)c2cc(Cl)ccc2N1,inactive,–
CCOC(=O)COC(=O)c1ccccc1C(=O)OCC,inactive,–
Cc1nc2ccc(CN(C)c3ccc(C(=O)N[C@@H](CCC(=O)O)C(=O)O)s3)cc2c(=O)[nH]1,inactive,–
CCNC(=O)[C@@H]1CCCN1C(=O)[C@H](CCCN=C(N)N)NC(=O)[C@H](CC(C)C)NC(=O)CNC(=O)[C@H](Cc1ccc(O)cc1)NC(=O)[C@H](CO)NC(=O)[C@H](Cc1c[nH]c2ccccc12)NC(=O)[C@H](Cc1cnc[nH]1)NC(=O)[C@@H]1CCC(=O)N1 ([pGlu]HWSYGLRP-NHEt),inactive,–
Cc1ccc(-c2ccccc2C#N)cc1,inactive,–
CCCCCCCCCCCCSC,inactive,–
c1ccc(CCc2ccccc2)cc1,inactive,–
CCC(C(=O)NC(=O)NC(C)=O)c1ccccc1 (stereo not given),inactive,–
C[C@H]1C[C@H]2[C@@H]3CCC4=CC(=O)C=C[C@]4(C)[C@H]3C(=O)C[C@]2(C)[C@@]1(O)C(=O)CO,inactive,–
CC(C#N)(CCC(=O)O)N=NC(C)(C#N)CCC(=O)O (stereo not given),inactive,–
CCOC(=O)c1ccccc1,inactive,–
COc1cc(C(=O)OC(COCCC(C)C)CN2CCOCC2)cc(OC)c1OC (stereo not given),inactive,–
CCN(CC#N)c1cccc(C)c1,inactive,–
Cc1ccc(-c2ncc(Cl)cc2-c2ccc(S(C)(=O)=O)cc2)cn1,inactive,–
O=S(=O)(O)c1cccc2ccccc12,inactive,–
Clc1cc(Cl)cc(Cl)c1,inactive,–
